AmpC inh no detg = blocks E. coli AmpC beta-lactamase in detergent-free assay | AmpC nitrocefin hydrolysis, absorbance 480 nm, 0.0001% Triton | Potency, µM (doses to about 57.1 µM), inactives show top-dose activity change, negative = inhibition, usual class: inhibitors | 330,000 tested, 0.52% active | AID 485341;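 also: plate controls were no compound for no effect and no enzyme for full effect; nearly all actives have a fitted effect of over 20% in size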
Target sequence (P00811 whole entry, looked up): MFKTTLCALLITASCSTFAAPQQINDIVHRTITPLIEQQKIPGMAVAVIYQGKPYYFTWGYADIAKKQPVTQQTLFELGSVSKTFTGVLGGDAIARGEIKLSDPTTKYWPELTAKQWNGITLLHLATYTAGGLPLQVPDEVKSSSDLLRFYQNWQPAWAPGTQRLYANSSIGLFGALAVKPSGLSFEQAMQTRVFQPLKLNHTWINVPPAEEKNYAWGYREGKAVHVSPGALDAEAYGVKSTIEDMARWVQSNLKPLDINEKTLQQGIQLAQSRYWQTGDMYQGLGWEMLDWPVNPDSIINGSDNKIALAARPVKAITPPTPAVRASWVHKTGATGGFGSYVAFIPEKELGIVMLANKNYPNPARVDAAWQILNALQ
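20 mM phosphate pH 7.0 + 0.01% (detergent screen) or 0.0001% Triton X-100; 5.3 nM AmpC reagent; cpd preinc 15 min RT; nitrocefin (800 uM stock) to start; A480 q20 s × 4 min; Activity was normalised to no-enzyme and no-compound control wells.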
AmpC detergent = inhibitors of E. coli AmpC beta-lactamase with detergent | P00811 | AmpC hydrolysis of nitrocefin, absorbance 480 nm, 0.01% Triton | Potency, µM (series often up to 114 µM), inactives show top-dose activity change, negative = inhibition, most hits filed as inhibitors | 370,000 tested, 0.041% active;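 also: 0% = no-compound wells and -100% = no-enzyme wells; nearly all actives have a fitted effect of over 25% in size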
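AmpC (5.3 nM in the dispensed reagent) in 20 mM phosphate pH 7.0 with 0.01% (detergent screen) or 0.0001% Triton X-100 was preincubated with compounds for 15 min at room temperature. Nitrocefin was then added from an 800 uM solution, and hydrolysis was followed at 480 nm.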
Sm TGR block = inhibitors of Schistosoma mansoni thioredoxin glutathione reductase; Potency, µM (highest dose often 114 µM), for the others: at the top dose activity change, negative = inhibition, most hits filed as inhibitors; Q962Y6; purified TGR, DTNB reduction, TNB absorbance 405 nm; 360,000 tested, 3% active; also: nearly all actives have a fitted effect of over 60% in size
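First, TGR (20 nM dispensed) and NADPH were mixed with compound. Second, a 15 min room-temperature incubation followed. Third, further NADPH and then DTNB were added to start the reaction. Finally, TNB absorbance was monitored kinetically.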
* hit, by the source's call; ? = inconclusive; . = no result given. Hits are enriched below; roughly 3.3% of the tested compounds scored in any of these assays. Calls follow the shape of the dose curve; as a rule, active = well fitted curve in the direction sought with a large enough effect; inconclusive = small, poorly fitted or top-dose-only effect, or another doubt; inactive = no such curve, though single readings can be large; an effect the other way counts as inactive or inconclusive. Unless noted, % is scaled to controls: 0 for no effect and ±100 for the full control effect; potency is read from the fitted curve at half-maximal effect.

SMILES | AmpC inh no detg | AmpC detergent | Sm TGR block
COc1ccc2c(Sc3ccc(C)cc3)c(C(=O)NCC(C)c3ccccc3)[nH]c2c1 (configuration not stated) | . | 27% | 8%
CSc1ccc(CCNC(=O)CCCn2c(=O)c3cccn3c3ccccc32)cc1 | . | 22% | 2%
COc1cccc(NS(=O)(=O)c2cc(-c3cnc(C4CC4)o3)ccc2C)c1 | . | 13% | 3%
Cc1cc(C)cc(NC(=O)c2ccccc2CC[N+](=O)[O-])c1 | ? | -1% | 40µM*
Cc1cc(C)c(C(=O)COc2cccnc2[N+](=O)[O-])cc1C | -14% | 2% | 16µM*
O=C(Nc1nc2n(n1)C(c1ccc(F)cc1)C=C(c1ccccc1)N2)c1cccc([N+](=O)[O-])c1 (configuration not stated) | . | 16% | 2%
N#Cc1c(-c2ccco2)cc(-c2cccnc2)nc1N | -14% | -11% | 11µM*
O=C(NCc1ccc(Cl)cc1)c1ccc(CSCc2cccc(Cl)c2)o1 | . | -7% | 5%
Cc1ccc2nc(Cl)c(C3CC(c4ccco4)=NN3C(=O)CCCC(=O)O)cc2c1 (configuration not stated) | -22% | 2% | 35µM*
O=C(O)c1ccc(NS(=O)(=O)c2ccc3c(c2)C2C=CCC2C(c2ccccc2F)N3)cc1 (configuration not stated) | -51% | ? | 28µM*
CCOc1ccc(CNCc2c(C(=O)O)n(Cc3ccc(OC)cc3)c3ccccc23)cc1 | . | -4% | -5%
COc1ccc(OC)c(NC(=O)c2ccc3c(SCC(=O)O)c4c(nc3c2)CCCC4)c1 | . | -13% | -3%
CCCC(=O)N(CCN1CCOCC1)c1nc2c(OCC)cccc2s1 | 154% | -8% | 1%
COc1ccc(C(=O)N2CCCCC2CCN2CCOCC2)cc1 (configuration not stated) | . | 14% | 0%
CCOC(=O)c1c(NC(C)=O)c2c3c(sc2n1Cc1cccc(Cl)c1)CCCC3 | . | 16% | 7%
O=C(c1ccco1)N1CCN(C(=O)c2cc(-c3ccccn3)nc3ccccc23)CC1 | 39% | 8% | 35µM*
CCn1c2ccccc2c(=O)c2ccccc21 | 43% | 1% | 5%
O=S(=O)(CCSc1nc2ccccc2s1)c1nc2ccccc2s1 | -39% | 2% | 0.1µM*
O=S(=O)(c1ccc(Cl)c(NC(=S)Nc2ccccc2N2CCOCC2)c1)N1CCOCC1 | -34% | -4% | 35µM*
Nc1ccccc1C(=O)NCc1ccco1 | -6% | -11% | ?
Oc1c(Br)cc(Br)cc1-c1nc2ccccc2s1 | . | 3% | 45µM*
Cc1onc(-c2ccccc2Cl)c1C(=O)Nc1ccc(Br)cc1 | -31% | -3% | -2%
O=C(Nc1cc(F)ccc1F)C1CCN(C(=O)c2cnn(-c3ccccc3)c2-n2cccc2)CC1 | . | 18% | 4%
COc1ccc(NC(=O)c2sc3nc4c(cc3c2N)CN(C(C)C)CC4)c(OC)c1 | . | 1% | -10%
O=S(=O)(c1ccc(C2CCCCC2)cc1)N1CCOCC1 | 26% | 1% | -2%
SMILES | AmpC inh no detg | AmpC detergent | Sm TGR block
O=C(NCc1ccco1)c1nn2c(C(F)(F)F)cc(-c3cccs3)nc2c1Br | -24% | 1% | 32µM*
CC(=O)c1cc(-c2ccccc2)n(CC(=O)N2CCC(C)CC2)c1C | 51% | ? | -2%
Cc1ccc(-c2nc3c4ccccc4n(CC(=O)N4CCN(c5ccccc5F)CC4)c(=O)n3n2)cc1 | . | 3% | 0%
CC(C)(C)CC(=O)NC(=S)Nc1ccccc1[N+](=O)[O-] | -42% | -10% | -15%
CCOc1ccc(NC(=O)c2c(NC(=O)Cc3ccccc3)sc3c2CCCC3)cc1 | . | -2% | -11%
CCCCCn1c(CCCNC(=O)c2cccc(C)c2)nc2ccccc21 | . | 9% | 6%
O=c1c2cc(N3CCOCC3)ccc2[nH]c(=S)n1Cc1ccco1 | -29% | ? | 8.9µM*
Cc1ccc(Cl)cc1NS(=O)(=O)c1ccc2oc(=O)c3ncn(C)c3c2c1 | . | -1% | -3%
COc1cccc(-c2nc(S(=O)(=O)c3ccc(C)cc3)c(N3CCCCCC3)o2)c1 | . | 24% | 5%
COc1cccc(C(=O)OCC(=O)NCCCc2ccccc2)c1 | -11% | ? | 79µM*
CCOC(=O)C1=C(CCl)NC(=O)NC1c1ccc2c(c1)OCO2 (configuration not stated) | -18% | ? | 8.9µM*
O=C(NC1CCNCC1)C1CCCCC1 | 51% | -13% | -17%
CC1CCCN(c2sc(S(C)(=O)=O)nc2S(=O)(=O)c2ccc(Cl)cc2)C1 (configuration not stated) | 8% | -1% | -21%
CCOc1ccc(C2C(C#N)=C(N)SC(N)=C2C#N)cc1OCC | -50% | -2% | 34%
O=C(CSc1ccccc1)NCc1ccco1 | -19% | 1% | -22%
CC1CCN(S(=O)(=O)c2cn(CC(=O)Nc3ccc(F)c(Cl)c3)c(=O)c3ccccc23)CC1 | . | 19% | 40%
Cc1ccc2nsnc2c1NC(=O)Cc1ccc(Cl)cc1 | -26% | 1% | 6%
O=C(NCc1ccco1)c1cc2c(s1)CSC2 | ? | -6% | 18µM*
O=C(O)CCc1ccc(-c2ccccc2)n1NC(=O)c1cccs1 | -11% | 3% | 50µM*
CCOc1cc(-c2nc(-c3ccc(-c4ccc(C)cc4)nc3OC)no2)cc(OCC)c1OCC | . | ? | 2%
O=C(Cn1ncc2c1-c1ccccc1OC2)N(Cc1ccco1)C1CCCCC1 | 23% | ? | ?
O=C(CCl)NC(=O)NC12CC3CC(CC(C3)C1)C2 | -20% | ? | 8.9µM*
O=C(CNC(=O)/C=C/c1ccco1)N=Nc1c(O)[nH]c2ccccc12 | -18% | 0% | 7.1µM*
Cc1ccc(C(=O)NCC(=O)OCc2cc(=O)n3c(C)csc3n2)cc1 | . | -1% | 1%
O=C(NCc1ccccc1Cl)C1CCN(S(=O)(=O)Cc2ccccc2)CC1 | . | 22% | 1%
COc1cccc(NC(=O)Cn2c(CCC(=O)O)ccc2-c2cccs2)c1 | -23% | 0% | -20%

Screening data as filed in PubChem BioAssay.
